BoNT-F LC inh = BoNT/F light chain protease inhibitors, primary screen, biochemical, flow cytometry, MLPCN library; Multiplex microsphere protease cleavage assay; inhibition, % at 10 µM; 360,000 tested, 0.22% active; in the data active means inhibition above about 35%, passing the limit was not always enough; inconclusive means no clear call, values can overlap the other calls; further: plate controls were buffer without enzyme for full effect and enzyme alone for no effect
PfHsp40 rescue = rescue of yeast from PfHsp40 toxicity, primary screen, S. cerevisiae, ATP luminescence; S. cerevisiae expressing PfHsp40, growth rescue; growth rescue, % at 12.5 µM; 340,000 tested, 0.68% active; AID 504582, 2011; in the data active means growth rescue above about 28%, passing the limit was not always enough; inconclusive means no clear call, values can overlap the other calls;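 further: yeast W303a lacking pdr1 and pdr3 grown in galactose medium; growth measured after three days at 30 °C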
Anthrax LF prot = Bacillus anthracis LF protease inhibitors, primary screen, biochemical, multiplex microsphere, MLPCN library | Lethal factor (Bacillus anthracis), P15917 | multiplex microsphere protease cleavage assay | inhibition, % at 10 µM | 360,000 tested, 0.12% active | AID 588501, 2011; further: plate controls were buffer without enzyme for full effect and enzyme alone for no effect
Bead autofluor = flagged as autofluorescent in microsphere protease counterscreen | compound autofluorescence counterscreen, microsphere flow cytometry; hits give high values | AID 624483 | 360,000 tested, 3.1% active | fluorescence intensity (test concentration not listed); in the data active means fluorescence intensity above about 16000; inconclusive means no clear call, values can overlap the other calls
BoNT A protease = BoNT/A light chain protease inhibitors, primary screen, biochemical, flow cytometry, MLPCN library | Botulinum neurotoxin type A light chain protease (Clostridium botulinum A str. ATCC 3502) | multiplex microsphere protease substrate cleavage | inhibition, % at 10 µM | 360,000 tested, 0.17% active; further: plate controls were buffer without enzyme for full effect and enzyme alone for no effect
MazF activator = activators of E. coli MazEF toxin-antitoxin RNase, primary screen, biochemical, fluorescence, uHTS; AID 504720, 2011; Endoribonuclease toxin MazF (Escherichia coli (strain K12)), P0AE70; 350,000 tested, 0.32% active; activation, % at 20 µM; FAM/BHQ RNA-DNA oligo cleavage fluorescence, 5 h; in the data active means activation above about 50%
Target sequence (P0AE70 whole entry, looked up): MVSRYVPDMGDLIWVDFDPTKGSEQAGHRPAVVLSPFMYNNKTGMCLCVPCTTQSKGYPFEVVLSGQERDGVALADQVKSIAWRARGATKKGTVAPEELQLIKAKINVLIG
Active calls of the source: *; ? = inconclusive; · = no result given; + = active, no number. The list is not random: actives were taken first. Their share in the collection is about 4.3%. Unless noted, no stated cut-off is given here; in the data, active means inhibition above about 30%; inconclusive means no clear call, values can overlap the other calls; inactive means below that.

SMILES | BoNT-F LC inh | PfHsp40 rescue | Anthrax LF prot | Bead autofluor | BoNT A protease | MazF activator
Cc1ccc(Cl)cc1NC(=O)Cn1cc(C(F)(F)F)cc(Cl)c1=O | -8.0 | -1.3 | -2.7 | 2470 | -0.3 | -3.0
CCOc1ccc(OCc2ccc(C(=O)N3N=C(C(F)F)CC3(O)C(F)F)o2)cc1 (stereo unspecified) | -3.3 | -1.6 | -3.6 | 17666* | -4.1 | -3.7
c1ccc(OCCNc2ccn3nc(-c4ccco4)cc3n2)cc1 | -7.8 | · | 0.0 | 4307 | 0.0 | ·
COc1cc(NC(=O)COC(=O)CNC(=O)c2ccc(C)cc2)c(C)cc1[N+](=O)[O-] | -3.4 | 86.4* | -1.1 | 1953 | 0.1 | -5.7
COC(=O)c1ccccc1NC(=O)COC(=O)C1CCCCC1 | 3.7 | -1.5 | -6.3 | 3487 | -0.2 | -7.1
Cc1ccc2c(c1)N(CC(=O)N1CCCCC1)C(=O)CO2 | 4.2 | 0.6 | -7.7 | 3681 | 1.2 | 3.2
O=C(CCn1cccc1)Nc1ccc(OC(F)(F)F)cc1 | -6.0 | 1.7 | -6.6 | 4499 | -1.7 | 2.9
CCOC(=O)[C@H]1[C@H]2COc3cc(OC)ccc3[C@@H]2N2C(=O)CN(Cc3ccco3)C(=O)[C@@]12C | -13.7 | 0.3 | -4.4 | 3491 | -1.1 | -1.9
CCOC(=O)/C=C1/N(C)c2ccccc2C1(C)C | 3.5 | 0.5 | -2.0 | 4823 | -0.1 | -0.5
Cc1ccc2oc(=O)c3cc(C(=O)N4CCN(C)CC4)sc3c2c1 | 4.7 | 1.6 | -4.3 | 4197 | -0.3 | 2.9
O=C(CN1C(=O)NC2(CCCC2)C1=O)OCCOc1cccc(Br)c1 | 6.8 | -0.1 | -4.0 | 6017 | 0.3 | -2.4
CCn1c(CCCCc2n[nH]c(=S)n2CC)n[nH]c1=S | -3.0 | 0.4 | -6.0 | 3202 | -0.5 | -1.6
COC(=O)c1ccc(-n2cncn2)c(F)c1 | -1.9 | -0.3 | -1.0 | 23526* | ? | 3.8
COC(=O)Cc1c(C(=O)OC)nnn1-c1ccc(OC(F)(F)F)cc1 | -8.8 | -1.3 | -0.7 | 2602 | -0.6 | -1.4
COc1ccc(-c2cnn3c4c(c(C)nc23)CCN4C2CCCC2)cc1OC | -4.1 | -1.1 | -1.8 | 17372* | -2.4 | -4.5
O=C(c1cc(-c2ccccc2)nc2ccccc12)N1N=C(C(F)F)CC1(O)C(F)F (stereo unspecified) | -11.1 | 3.1 | -3.3 | 26128* | -7.3 | 5.7
CCOC(=O)c1c(NC(C)=O)sc2c1CCC(C=NCCCN(CC)CC)=C2Sc1ccccc1 | -24.2 | 3.8 | 30.9* | 4169 | 67.8* | 15.4
COc1ccc(NCC(=O)Nc2ccccc2C#N)cc1Cl | 4.7 | 0.0 | -7.8 | 21530* | 2.3 | 9.2
Cc1ccc(S(=O)(=O)NC(=O)N(CCC#N)Cc2ccccc2)cc1 | 3.6 | -0.5 | 3.5 | 3951 | -3.2 | 4.0
CN(C)c1cccc(C(=O)Nc2nnc(Cc3ccccc3)s2)c1 | -16.7 | 1.4 | 1.7 | 4740 | -1.2 | 7.5
CCc1nc(OCCN(CC)CC)c2oc3ccccc3c2n1 | -7.9 | 0.5 | 0.7 | 6107 | -0.4 | 2.2
Cc1nnc2c(NC3CCCCC3)nc3ccccc3n12 | -4.1 | -0.2 | -3.9 | 3432 | -3.8 | 8.1
C=CCN(c1ccc(C(=O)NC(C)C)cc1)S(C)(=O)=O | -1.8 | -0.7 | -5.3 | 23751* | 0.1 | 10.6
Clc1ccc(-n2c(SCc3nc4ccccc4[nH]3)nnc2-c2ccncc2)cc1 | 3.5 | 1.9 | 1.2 | 21021* | 3.8 | -1.7
COc1ccc(S(=O)(=O)Oc2ccc3c(c2)O/C(=C\c2cccnc2)C3=O)cc1 | -1.7 | 1.4 | -2.0 | 23126* | ? | 1.4
SMILES | BoNT-F LC inh | PfHsp40 rescue | Anthrax LF prot | Bead autofluor | BoNT A protease | MazF activator
CCOC(=O)c1c(NC(=O)/C=C\C(=O)O)sc(C)c1-c1ccccc1 | 0.2 | 94.7* | -3.9 | 3440 | -0.9 | 1.5
COC(=O)c1ccc2[nH]c(C3(O)CCCCC3)c(C)c2c1 | -4.0 | 0.9 | -5.2 | 2997 | -1.2 | 0.4
COc1ccc(-c2[nH]n(-c3ccc([N+](=O)[O-])cc3)c(=O)c2C=NCc2ccc(F)cc2)cc1 | -2.6 | 0.0 | 1.5 | 2509 | 1.3 | 80.7*
NC(=O)C1CCN(c2ccc(C(F)(F)F)cc2[N+](=O)[O-])CC1 | 2.8 | -0.6 | -4.6 | 21870* | 4.0 | -0.4
CCCCOCCCNc1ncnc2c1[nH]c1ccccc12 | 0.0 | -0.4 | 2.0 | 23545* | 2.3 | -3.8
O=C(O)CSc1c2c(nc3cc(C(=O)Nc4ccc(F)c(Cl)c4)ccc13)CCCC2 | -1.9 | -1.0 | -0.9 | 5818 | 0.5 | 0.7
OC(Cn1cncn1)c1ccc(Cl)cc1 (stereo unspecified) | -8.4 | -0.7 | -3.4 | 11819 | -0.9 | -1.3
Cc1cc(C)c2c(C)[nH]nc2n1 | -3.2 | · | -4.6 | 4423 | 0.4 | 2.6
CCOC(=O)C1=C(C)C(c2ccccc2O)NC(=O)N1 (stereo unspecified) | 1.8 | 0.0 | 0.5 | 19487* | 2.2 | 9.2
Cc1ccc(CNC(=O)C2CCCCC2C(=O)O)cc1 (stereo unspecified) | 1.1 | -1.0 | -7.4 | 21599* | ? | 1.0
Clc1cccc(N/N=C(\Cc2nc3ccccc3[nH]2)c2ccccc2)c1 | 16.9 | 425.7* | 3.7 | 10327 | 1.7 | 71.8*
COC(=O)c1cnn(-c2ccc(F)cc2F)c1/C=N/NC(=S)NC(C)(C)C | ? | 5.2 | 52.0* | 3848 | -4.2 | 6.0
CCOc1ccc(-c2cc(C(=O)N3CCCC3)c3ccccc3n2)cc1 | -0.3 | -2.1 | -0.3 | 6116 | 0.7 | 8.5
O=C(Nc1ccccc1)c1cc([N+](=O)[O-])ccc1N1CCCCC1 | -3.8 | 2.4 | 1.1 | 2808 | 0.5 | 4.8
CC1(c2cccc3ccccc23)OC(=O)c2ccccc21 (stereo unspecified) | -8.5 | -0.5 | -4.0 | 3492 | -0.4 | 2.7
CCN(C(=O)COC(=O)CSc1ccc(F)cc1)c1c(N)n(Cc2ccccc2)c(=O)[nH]c1=O | -9.5 | -1.3 | 0.5 | 8941 | -1.9 | -6.9
CCn1cc(C(=O)NCCCOC)c(=O)c2cc(S(=O)(=O)N3CCC(C)CC3)ccc21 | -1.0 | 0.6 | -3.5 | 4126 | 1.2 | -0.6
Cn1c(SCCCC(=O)c2ccccc2)nnc1-c1ccncc1 | 2.2 | 0.1 | 1.9 | 19499* | ? | 2.6
NC(=O)/C(=C/c1ccco1)C(N)=S | ? | 0.8 | -2.7 | 3886 | ? | -5.6
O=c1[nH]c(=O)n(C2CCCCC2)c(O)c1/C=C/C=Nc1ccccc1 | -6.3 | 1.1 | -1.3 | 5630 | 0.8 | 95.6*
CCC1CCCCN1CCCNC(=O)c1cc2c(=O)[nH]c3ccccc3c2n1C (stereo unspecified) | -3.9 | -0.4 | -9.5 | 5121 | -0.2 | 10.0
